Results from paper PMC7819943, “Rice protein-binding microarrays: a tool to detect cis-acting elements near promoter regions in rice”.
Whole data set: some 35,000 sequences, median “fluorescence intensity (a.u.)” near 10,000, cut for the highest 2% near 52,000. Shown is part of a subset that was picked to be rich in the highest values.

Each sequence was assayed against T1, OsWOX13 (Oryza sativa, UniProt Q5QMM3 1-267) (assay: protein-binding microarray (RPBM); PBS, 2% BSA, 51.3 ng/ul salmon testes DNA, 50 uM zinc acetate, 200 nM TF, 25 C, 1 h; high values mean tight binding). Conditions: protein: recombinant; tags: N-terminal polyhistidine and DsRed monomer fusion (pET32a); label: CyDye5-dUTP incorporated in the synthesized complementary strand; 3' TTTTT single-stranded linker to array surface; dsDNA, one strand shown.
T1 sequence: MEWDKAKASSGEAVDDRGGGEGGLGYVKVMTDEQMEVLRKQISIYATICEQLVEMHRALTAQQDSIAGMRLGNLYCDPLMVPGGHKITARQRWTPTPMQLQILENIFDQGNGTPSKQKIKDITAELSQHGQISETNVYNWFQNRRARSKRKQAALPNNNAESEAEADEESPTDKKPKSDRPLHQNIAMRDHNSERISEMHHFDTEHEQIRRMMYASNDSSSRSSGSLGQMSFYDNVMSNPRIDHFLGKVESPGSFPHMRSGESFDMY
In short: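 Polyhistidine-tagged DsRed fusions of transcription factors, joined at the N-terminus, were expressed in E. coli BL21-CodonPlus and isolated on Ni–NTA. They were incubated at 200 nM for 1 h at 25 °C on a custom Agilent array, double-stranded and BSA-blocked, in PBS with 2% BSA, salmon testes DNA and 50 µM zinc acetate. The binding signal is per-feature fluorescence intensity (arbitrary units) read on an Axon 4000B scanner after washing.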

Sequence | binding signal
TTAAAAGTTTGATTGAAATTGGAACGATGTGATGGAAAAGCGGAGTCACCTAGTGCAG | 22400 fluorescence intensity (a.u.)
CTGCTTAATTACTTCAGCCTTTACACATCAGCATATCATACGGAGTCACCTAGTGCAG | 8250 fluorescence intensity (a.u.)
GGTTCAACGGTACCCTTGATTGCTATAGAGAGTGATATATCGGAGTCACCTAGTGCAG | 4670 fluorescence intensity (a.u.)
TACATCACTAATCACGTTGCTTCGATGACACCTCCTTCTTCGGAGTCACCTAGTGCAG | 7440 fluorescence intensity (a.u.)
AGCTAATTAAGCTAGTGAGAGCTAGTGGAGGTACATGGCTCGGAGTCACCTAGTGCAG | 11600 fluorescence intensity (a.u.)
GGCGCACTGATTGTTCATGATTGATGCAGTGATCCGGGCACGGAGTCACCTAGTGCAG | 59600 fluorescence intensity (a.u.)
TTGGTTGGTTGGTTGATTGCTCGCGCCCCGCGCGGTTGCGCGGAGTCACCTAGTGCAG | 6680 fluorescence intensity (a.u.)
GTGATTACATTGATAATAATTGATTGAATCAGTTTGTTCTCGGAGTCACCTAGTGCAG | 62600 fluorescence intensity (a.u.)
TGGTGATAATGTCATTCTGTTATTACAGAGGTCAACGTGTCGGAGTCACCTAGTGCAG | 3410 fluorescence intensity (a.u.)
AATGTGATTTTCATGTATCCAATTAAAATATTTTAAGAAGCGGAGTCACCTAGTGCAG | 9180 fluorescence intensity (a.u.)
ACTTGATTTCTCTGTTGGAAGATGGGTATATTTCGAGACCCGGAGTCACCTAGTGCAG | 17200 fluorescence intensity (a.u.)
TTGCTGATTGAAGCTGATACTGTCGTGAAATGAACCATGTCGGAGTCACCTAGTGCAG | 38200 fluorescence intensity (a.u.)
CCCTATCAATTACCTTCACTATCATATTAATCATTGTAGGCGGAGTCACCTAGTGCAG | 24100 fluorescence intensity (a.u.)
TAAGTTAAATAACTATTAATTGTGGCCTGTGCTCAGCCTTCGGAGTCACCTAGTGCAG | 9070 fluorescence intensity (a.u.)
CTTATTCACTTGTGATTGTGATGATTAGCGAACAGAGTTGCGGAGTCACCTAGTGCAG | 18700 fluorescence intensity (a.u.)
ATTGATAAGCCTAATTTAGACATCAAACCAAACCAGCCCTCGGAGTCACCTAGTGCAG | 14300 fluorescence intensity (a.u.)
ACTCCCTATTAATTTCCATCACCTTTACCAAACAAGATATCGGAGTCACCTAGTGCAG | 6910 fluorescence intensity (a.u.)
GAGTAATTTTCTACTGGTTTTAATAGTTGAAATAGCTGTTCGGAGTCACCTAGTGCAG | 3780 fluorescence intensity (a.u.)
AAAACCATCATCAATCAGCCGATCCTGATGTTGTCCCTGCCGGAGTCACCTAGTGCAG | 25100 fluorescence intensity (a.u.)
GTCATAAATTGATCCATACATATCATAGTAAAGCGTGGGTCGGAGTCACCTAGTGCAG | 33400 fluorescence intensity (a.u.)
CTAGTAATAACACTGACATCAATTAGCAATTTAGCATCCGCGGAGTCACCTAGTGCAG | 13200 fluorescence intensity (a.u.)

Sequence | binding signal
ACAGAGAGAGGTAGGTGATTGATAATAAGAAAGAAGGGAACGGAGTCACCTAGTGCAG | 13000 fluorescence intensity (a.u.)
AATGTGAGCATGTGATTTAAATTTGAGAAAATTCAACTTGCGGAGTCACCTAGTGCAG | 3660 fluorescence intensity (a.u.)
TTTATATTATTTGTCAATCTTATTGTCAACTTATTAATCACGGAGTCACCTAGTGCAG | 5140 fluorescence intensity (a.u.)
TTGGCCTTCAATCATTGACACTTGGACAGAACAAATCAATCGGAGTCACCTAGTGCAG | 26000 fluorescence intensity (a.u.)
TTGATTGTGTGCAACTGACTTTGTCCCCGTTCTATAATATCGGAGTCACCTAGTGCAG | 8250 fluorescence intensity (a.u.)
CACAGACACATTTGGTTAATTACATACCTTGTACACTTCACGGAGTCACCTAGTGCAG | 6260 fluorescence intensity (a.u.)
CGTAAACATCTGATGAGTACCTCACATGTTGAACATCTCCCGGAGTCACCTAGTGCAG | 3900 fluorescence intensity (a.u.)
GGCCGATTGATTGGGTCCGAGTAATCTCGGAAATGTGGGGCGGAGTCACCTAGTGCAG | 53600 fluorescence intensity (a.u.)
CCTCGCGCGCAGATAATTATCACAACTTATGGGGAGCTTGCGGAGTCACCTAGTGCAG | 3290 fluorescence intensity (a.u.)
AATTACTGTCATGATTTGAATTTGCAATCATTTCCTGTACCGGAGTCACCTAGTGCAG | 18800 fluorescence intensity (a.u.)
ATGATTGATCGATCATCAAGCTAAAGATAATGCTATGCAACGGAGTCACCTAGTGCAG | 55100 fluorescence intensity (a.u.)
CTAAATTGAATCTATCCACTTTGCCTCCTAAACTCACCCCCGGAGTCACCTAGTGCAG | 54600 fluorescence intensity (a.u.)
ATGATTACTAAAACTGTACTTAAAGGCAATGGTTTCTGTACGGAGTCACCTAGTGCAG | 13900 fluorescence intensity (a.u.)
GATCATTTCAGTGATTAATTTAATTGGAAAAGTAATTCAACGGAGTCACCTAGTGCAG | 6700 fluorescence intensity (a.u.)
AGCTAGCTTTGACTAATCAATCAGCAGCTAATTTCAGTCTCGGAGTCACCTAGTGCAG | 13700 fluorescence intensity (a.u.)
ACCAATTATAAACACAAGTTAATGGGCAAATGACATGGAACGGAGTCACCTAGTGCAG | 11500 fluorescence intensity (a.u.)
ATGATGATTGGTTGGTTACGGGCATGTTCAGATTGTAGCCCGGAGTCACCTAGTGCAG | 54900 fluorescence intensity (a.u.)
TCCCTGAATTTTAGGAGTGATTGGACCTAAAGTTGAGGAGCGGAGTCACCTAGTGCAG | 17200 fluorescence intensity (a.u.)
TAAAATTAGTCAAACTTAAAGCAGTTTGATTTTGACTAAACGGAGTCACCTAGTGCAG | 3740 fluorescence intensity (a.u.)
ATTTGATTGAATGTAGAGATTCTTGTAATAGGATTCTTTGCGGAGTCACCTAGTGCAG | 64700 fluorescence intensity (a.u.)
TTTAGATTGCTAAACACACATGTATATATAAGTTTTATTTCGGAGTCACCTAGTGCAG | 5900 fluorescence intensity (a.u.)
